Assay results from PubChem BioAssay AID1159580 (chemical genetic matrix, 2015).
Several values for one entry are separate records, joined by “and”; a condition that tells them apart may be missing. Equal values may be shown once. Out of some 5,500 compounds screened, about 2,000 (36%) were called active. Roughly 18% stayed inconclusive and do not appear here. Rule as the data show it: active = normalized growth mostly below about 0.91 (no sharp cut-off); inconclusive = no clear call, values can overlap the other calls; inactive = mostly above about 0.92. The list shows a part of the results.

Assay: chemical genetic growth profiling, strain panel (AID 1159580);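 also: tested at 20 µM; growth read once vehicle control cultures reached saturation at 30 °C; 1 = growth at the plate median or of vehicle wells; lower values mean less growth of the strain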
Conditions: S. cerevisiae deletion strains, growth OD

Measured: normalized growth

COc1ccc(-c2cc(=O)c3c(O)c(OC)c(O[C@H]4O[C@H](CO[C@@H]5O[C@@H](C)[C@H](O)[C@@H](O)[C@H]5O)[C@@H](O)[C@H](O)[C@H]4O)cc3o2)cc1
inactive: locus YAL021C, strain ccr4, active compounds read low 1.02 | locus YAL026C, strain drs2, active compounds read low 1 | locus YAL030W, strain snc1, active compounds read low 1.01 | locus YBL061C, strain skt5, active compounds read low 0.996 | locus YBR009C, strain hhf1, active compounds read low 1 | locus YBR021W, strain FUR4, active compounds read low 1.02 | locus YBR023C, strain chs3, active compounds read low 0.996 | locus YBR171W, strain sec66, active compounds read low 0.989 | locus YBR229C, strain ROT2, active compounds read low 1.01 | locus YBR231C, strain swc5, active compounds read low 0.977 | locus YBR279W, strain paf1, active compounds read low 0.987 | locus YCL011C, strain gbp2, active compounds read low 0.991 | locus YCL016C, strain dcc1, active compounds read low 1.01 | locus YCL029C, strain bik1, active compounds read low 1.04 | locus YCL061C, strain MRC1, active compounds read low 1 | locus YCL069W, strain vba3, active compounds read low 1 | locus YCR088W, strain abp1, active compounds read low 1.01 | locus YDL005C, strain med2, active compounds read low 1 | locus YDL035C, strain GPR1, active compounds read low 1.02 | locus YDL040C, strain nat1, active compounds read low 0.98 | locus YDL074C, strain BRE1, active compounds read low 1.01 | locus YDL101C, strain DUN1, active compounds read low 1.02 | locus YDL185W, strain tfp1, active compounds read low 1.01 | locus YDL192W, strain arf1, active compounds read low 1.01 | locus YDR001C, strain nth1, active compounds read low 1 | locus YDR069C, strain doa4, active compounds read low 0.967 | locus YDR101C, strain arx1, active compounds read low 1.02 | locus YDR137W, strain rgp1, active compounds read low 1.05 | locus YDR150W, strain NUM1, active compounds read low 1.01 | locus YDR159W, strain sac3, active compounds read low 0.995 | locus YDR162C, strain NBP2, active compounds read low 1.03 | locus YDR195W, strain ref2 0.978 | locus YDR297W, strain sur2, active compounds read low 0.988 | locus YDR318W, strain mcm21, active compounds read low 1.02 | locus YDR334W, strain swr1, active compounds read low 0.99 | locus YDR335W, strain msn5, active compounds read low 1 | locus YDR388W, active compounds read low 1.01 | locus YDR392W, strain spt3, active compounds read low 0.981 | locus YDR502C, strain sam2, active compounds read low 1.01 | locus YEL003W, strain gim4, active compounds read low 0.982 | locus YEL037C, strain rad23, active compounds read low 1 | locus YEL061C, strain CIN8 (second series), active compounds read low 0.996 | locus YER015W, strain faa2, active compounds read low 0.984 | locus YER016W, strain bim1, active compounds read low 0.992 | locus YER110C, active compounds read low 1.02 | locus YER111C, strain swi4, active compounds read low 0.979 | locus YER155C, strain BEM2 (second series), active compounds read low 0.972 | locus YER155C, strain BEM2, active compounds read low 1.04 | locus YER167W, strain BCK2, active compounds read low 1.02 | locus YFR010W, strain ubp6, active compounds read low 0.994 | locus YGL078C, strain dbp3, active compounds read low 1.01 | locus YGL086W, strain mad1, active compounds read low 1.01 | locus YGL167C, strain pmr1, active compounds read low 0.983 | locus YGL173C, strain kem1, active compounds read low 0.996 | locus YGL227W, strain vid30, active compounds read low 1 | locus YGL240W, strain doc1, active compounds read low 0.998 | locus YGL248W, strain PDE1, active compounds read low 1.01 | locus YGL253W, strain hxk2, active compounds read low 1 | locus YGR078C, strain PAC10, active compounds read low 0.999 | locus YGR135W, strain pre9, active compounds read low 0.993 | locus YGR229C, strain SMI1, active compounds read low 1.16 | locus YGR252W, strain gcn5, active compounds read low 0.955 | locus YHR013C, strain ard1, active compounds read low 1 | locus YHR027C, strain rpn1, active compounds read low 0.99 | locus YHR030C, strain SLT2, active compounds read low 1.02 and 0.993 | locus YHR079C, strain IRE1 (second series), active compounds read low 1.01 | locus YHR079C, strain IRE1, active compounds read low 1.01 | locus YHR094C, strain hxt1, active compounds read low 1.01 | locus YHR129C, strain ARP1, active compounds read low 1 | locus YHR142W, strain chs7, active compounds read low 1.01 | locus YHR200W, strain rpn10, active compounds read low 1.01 | locus YIL066C, strain RNR3, active compounds read low 1.02 | locus YIL073C, strain SPO22, active compounds read low 1.08 | locus YIL125W, strain kgd1, active compounds read low 1.01 | locus YIR030C, strain dcg1, active compounds read low 1.02 | locus YJL092W, strain hpr5, active compounds read low 0.994 | locus YJL095W, strain BCK1 (second series), active compounds read low 1 | locus YJL095W, strain BCK1, active compounds read low 1.02 and 0.995 | locus YJL115W, strain asf1, active compounds read low 0.999 | locus YJL129C, strain trk1, active compounds read low 0.994 | locus YJL134W, strain LCB3, active compounds read low 1.02 | locus YJL154C, strain vps35, active compounds read low 1 | locus YJL164C, strain tpk1, active compounds read low 1 | locus YJL166W, strain qcr8, active compounds read low 1 | locus YJL168C, strain set2, active compounds read low 1 | locus YJL187C, strain SWE1 (second series), active compounds read low 1.01 | locus YJL187C, strain SWE1, active compounds read low 1.02 | locus YJR066W, strain TOR1, active compounds read low 0.906 | locus YKL009W, strain mrt4, active compounds read low 1.05 | locus YKL068W, active compounds read low 1.02 | locus YKL085W, strain MDH1 (second series), active compounds read low 1.02 | locus YKL085W, strain MDH1, active compounds read low 1.02 | locus YKL160W, strain elf1, active compounds read low 0.997 | locus YKL190W, strain CNB1, active compounds read low 1.01 | locus YKR001C, strain vps1, active compounds read low 1.01 | locus YKR026C, strain gcn3, active compounds read low 0.992 | locus YKR091W, strain srl3, active compounds read low 0.998 | locus YLL001W, strain dnm1, active compounds read low 1 | locus YLL026W, active compounds read low 0.998 | locus YLL041C, strain sdh2, active compounds read low 1 | locus YLR027C, strain aat2, active compounds read low 0.988 | locus YLR039C, strain RIC1, active compounds read low 1.1 | locus YLR058C, strain SHM2, active compounds read low 1.02 | locus YLR102C, strain apc9, active compounds read low 1.02 | locus YLR113W, strain HOG1, active compounds read low 1.04 | locus YLR221C, strain rsa3, active compounds read low 0.995 | locus YLR258W, strain gsy2, active compounds read low 1.02 | locus YLR262C, strain YPT6 (second series), active compounds read low 1.03 | locus YLR268W, strain sec22, active compounds read low 1.03 | locus YLR320W, strain mms22, active compounds read low 0.998 | locus YLR342W, strain FKS1 (second series), active compounds read low 1.03 | locus YLR342W, strain FKS1, active compounds read low 1 | locus YLR357W, strain rsc2, active compounds read low 0.964 | locus YLR370C, strain arc18, active compounds read low 0.995 | locus YLR371W, strain rom2, active compounds read low 1.03 | locus YLR384C, strain iki3, active compounds read low 0.978 | locus YLR418C, strain cdc73, active compounds read low 1.03 | locus YML016C, strain PPZ1, active compounds read low 0.991 | locus YML032C, strain rad52, active compounds read low 1.03 | locus YML120C, strain ndi1, active compounds read low 1.01 | locus YML124C, strain tub3, active compounds read low 1.02 | locus YMR058W, strain fet3, active compounds read low 0.928 | locus YMR078C, strain ctf18, active compounds read low 1.02 | locus YMR125W, strain sto1, active compounds read low 1 | locus YMR129W, active compounds read low 0.996 | locus YMR205C, strain PFK2, active compounds read low 1.05 | locus YMR223W, strain ubp8, active compounds read low 1.01 | locus YMR231W, strain pep5, active compounds read low 0.96 | locus YMR307W, strain GAS1, active compounds read low 1.08 | locus YNL067W, strain RPL9B, active compounds read low 1.01 | locus YNL071W, strain lat1, active compounds read low 1.01 | locus YNL128W, strain TEP1, active compounds read low 1.03 | locus YNL183C, strain NPR1, active compounds read low 0.938 | locus YNL209W, strain ssb2, active compounds read low 0.986 | locus YNL233W, strain BNI4, active compounds read low 1.01 | locus YNL248C, strain rpa49, active compounds read low 0.996 | locus YNL250W, strain rad50, active compounds read low 1.04 | locus YNL271C, strain bni1, active compounds read low 1.01 | locus YNL298W, strain CLA4, active compounds read low 1.02 | locus YNL307C, strain MCK1, active compounds read low 1.01 | locus YNL322C, strain KRE1 (second series), active compounds read low 1 | locus YNR049C, strain mso1, active compounds read low 1 | locus YNR052C, strain pop2, active compounds read low 1.01 | locus YOL012C, strain htz1 0.859 | locus YOL147C, strain pex11, active compounds read low 0.996 | locus YOR001W, strain rrp6, active compounds read low 0.98 | locus YOR061W, strain CKA2, active compounds read low 1.02 | locus YOR069W, strain VPS5, active compounds read low 1.01 | locus YOR070C, strain gyp1, active compounds read low 0.985 | locus YOR080W, strain dia2, active compounds read low 0.992 | locus YOR083W, strain WHI5, active compounds read low 0.998 | locus YOR106W, strain vam3, active compounds read low 0.992 | locus YOR136W, strain idh2, active compounds read low 1.02 | locus YOR144C, strain elg1, active compounds read low 1.02 | locus YOR184W, strain ser1, active compounds read low 1.04 | locus YOR231W, strain MKK1, active compounds read low 1.03 | locus YOR265W, strain rbl2, active compounds read low 1.02 | locus YOR270C, strain vph1, active compounds read low 0.993 | locus YOR290C, strain snf2, active compounds read low 0.992 | locus YOR316C, strain cot1, active compounds read low 1.02 | locus YPL051W, strain arl3, active compounds read low 0.995 | locus YPL078C, strain atp4, active compounds read low 1.03 | locus YPL106C, strain sse1, active compounds read low 0.974 | locus YPL240C, strain hsp82, active compounds read low 0.995 | locus YPL241C, strain CIN2, active compounds read low 1.01 | locus YPL256C, strain CLN2, active compounds read low 0.994 | locus YPR119W, strain clb2, active compounds read low 1.01 | locus YPR141C, strain kar3, active compounds read low 1.02 | locus YPR163C, strain tif3, active compounds read low 0.999 | locus YPR167C, strain met16, active compounds read low 1.01 | strain wtn01, active compounds read low 1.01
